CYP2C19 activ – activators of human cytochrome P450 2C19 | P33261 | recombinant CYP2C19, luciferin-H EGE luminescence; active compounds read high; 0 = fully inhibited enzyme, 1 = untreated enzyme | activation factor at 5 µM | 96,000 tested, under 10 active | AID 1025;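 active = activation factor of at least 2 at 5 µM in the primary screen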
Target sequence (P33261 whole entry, looked up): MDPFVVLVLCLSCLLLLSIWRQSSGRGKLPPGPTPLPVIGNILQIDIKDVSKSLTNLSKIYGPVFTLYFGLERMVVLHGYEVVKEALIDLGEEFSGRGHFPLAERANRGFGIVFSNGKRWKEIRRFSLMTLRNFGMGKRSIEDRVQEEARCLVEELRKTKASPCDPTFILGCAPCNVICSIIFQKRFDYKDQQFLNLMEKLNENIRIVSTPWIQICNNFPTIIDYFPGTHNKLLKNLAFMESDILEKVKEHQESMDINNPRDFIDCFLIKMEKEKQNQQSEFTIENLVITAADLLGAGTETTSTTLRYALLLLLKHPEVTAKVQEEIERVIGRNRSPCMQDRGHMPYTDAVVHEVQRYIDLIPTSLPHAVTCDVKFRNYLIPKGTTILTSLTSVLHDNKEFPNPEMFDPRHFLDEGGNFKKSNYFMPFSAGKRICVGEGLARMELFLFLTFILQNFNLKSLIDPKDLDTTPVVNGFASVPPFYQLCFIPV
CYP2C19 inh – blocks human cytochrome P450 2C19; P33261; CYP2C19 Supersomes, luciferin-H EGE luminescence, 30 min; inhibition, % at 5 µM; 96,000 compounds, 21% hits; AID 778;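 active = CYP2C19 inhibition above a set limit at 5 µM in the primary screen, cut at about 50% in these data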
CYP2C9 inh – blocks human cytochrome P450 2C9; inhibition, % at 5 µM; P11712; 96,000 compounds, 20% hits; CYP2C9 Supersomes, luciferin-H conversion, luminescence;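 active = blocking of liver enzyme CYP2C9 beyond about 50% at 5 µM, limit read from the data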
CYP2C9 act – CYP2C9 (human) activation; recombinant CYP2C9, luciferin-H conversion, luminescence; active compounds read high; factor 1 = untreated enzyme, 0 = blocked; activation factor at 5 µM; 96,000 compounds, 1.4% hits; AID 1024;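 active = activation factor of 2 or more for CYP2C9 at a 5 µM dose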
cytoskel mod – modifiers of cytoskeleton assembly; HUVEC TNFa F-actin phalloidin imaging, high content; 91,000 compounds, 0.18% hits; inhibition, % at 2 µM; AID 836;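 active = inhibition above the batch mean plus 3 SD and confirmed as a hit by visual image inspection, cut at about 30% in these data, passing the limit was not always enough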
E-sel TNF inh – blocks E-selectin expression induced by TNF alpha; HUVEC TNFa-induced E-selectin immunofluorescence, high content; inhibition, % at 2 µM; 120,000 compounds, 0.71% hits;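 active = inhibition above the batch mean plus 3 SD, and confirmed as a hit on visual image review, cut at about 43% in these data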
Each line names hits and unclear results; the compound was inactive in the other large screens. A selection: hits, their analogues and other compounds. The true share with any hit is near 22%.

Cc1cccc(-c2noc(-c3ccccc3C(=O)NCC3CCCO3)n2)c1 (stereo not drawn)	none (no result: E-sel TNF inh)
COc1ccc(C)cc1NC(=S)N1CCN(c2ccccn2)CC1	none (no result: CYP2C19 activ, CYP2C19 inh, CYP2C9 inh, CYP2C9 act, cytoskel mod)
Cc1cc(OC(=O)c2cc(Cl)nc3ccccc23)ccc1Cl	none
O=C1c2cnc3nc(SCc4cccc(Cl)c4)nn3c2CC2c3ccccc3CCN12 (stereo not drawn)	none
Cc1cc2c(=O)n(Cc3ccco3)c(SCC(=O)c3ccc(Cl)s3)nc2s1	CYP2C19 inh 57, CYP2C9 inh 76
Cc1csc2nc(CNC(=O)c3cccc(C(F)(F)F)c3)cn12	CYP2C9 act 2 (no result: E-sel TNF inh)
O=S(=O)(c1ccc2c(c1)OCCO2)N1CCC(n2nnc3cc(C(F)(F)F)ccc32)CC1	CYP2C19 inh 94
O=C(Nc1cccc(-c2cnc3ccccc3n2)c1)c1ccccc1	none
CC(=O)N1c2c(cc(Br)cc2S(=O)(=O)N2CCOCC2)CC1C (stereo not drawn)	none (no result: cytoskel mod, E-sel TNF inh)
CC(C)c1nc(-c2c(N)n(C)c(=O)n(C)c2=O)sc1C(=O)C(C)(C)C	CYP2C19 inh 76 (no result: cytoskel mod)
COc1ccccc1NC(=O)Cn1nc(-c2ccc(Cl)cc2)c2ccccc2c1=O	CYP2C9 inh 70.1
Cc1ccc(N2CC(C(=O)Nc3ccncc3)CC2=O)cc1 (stereo not drawn)	CYP2C19 inh 98, CYP2C9 inh 99
COc1ccc(C2CC(=O)c3cnc(Nc4cc(C)cc(C)c4)nc3C2)cc1 (stereo not drawn)	none
COc1cccc(NC(=O)c2ccccc2-c2nc(-c3cccc(C)c3)no2)c1	CYP2C9 inh 61.1 (no result: E-sel TNF inh)
O=C(c1ccccc1)N1CCC(c2nc3c(nnn3Cc3ccccc3Cl)c(=O)[nH]2)CC1	CYP2C9 inh 62.8
COc1ccccc1CNC(=O)[C@@H]1CCCN1C(=O)C1CCN(S(=O)(=O)c2ccc(C)cc2)CC1	none (no result: cytoskel mod)
COC(F)(C(=O)Nc1ccc2c(c1)C(=O)NC2=O)C(F)(F)F (stereo not drawn)	none (no result: cytoskel mod)
Cc1cc(C(=O)CSc2nnc(-c3cccs3)o2)c(C)n1-c1ccccc1	CYP2C19 inh 66, CYP2C9 inh 89 (no result: cytoskel mod)
COC(=O)CSc1nnnn1-c1ccccc1	CYP2C19 inh 56
Clc1ccc(SCc2nc3ccccc3[nH]2)cc1	CYP2C19 inh 100, CYP2C9 inh 54
O=c1[nH]cc([N+](=O)[O-])cc1Br	none (no result: CYP2C19 activ, CYP2C19 inh, CYP2C9 inh, CYP2C9 act, cytoskel mod)
O=C(/C=C/c1cccc(Cl)c1)N1CCC(Cc2ccccc2)CC1	none (no result: CYP2C19 activ, CYP2C19 inh, CYP2C9 inh, CYP2C9 act, cytoskel mod)
O=C1CCc2cc(S(=O)(=O)NC(Cc3ccccc3)C(=O)NCCC3=CCCCC3)ccc2N1 (stereo not drawn)	CYP2C19 inh 68, CYP2C9 inh 61 (no result: E-sel TNF inh)
O=C(O)Cc1ccc(NC(=O)Nc2cccc(Cl)c2)cc1	none (no result: CYP2C19 activ, CYP2C19 inh, CYP2C9 inh, CYP2C9 act, cytoskel mod)
Nn1c(SCC(=O)NC(=O)NCc2ccccc2)nnc1C1CC1	none
Cc1cc(NC(=O)C2CCCCC2)n(-c2nc3ccccc3[nH]2)n1	CYP2C9 inh 70.6
CC(=O)NS(=O)(=O)c1cccnc1Nc1cccc(Cl)c1	CYP2C9 inh 50
CCOc1ccc(OCC)c(NC(=O)Cn2c(C)nc3ccccc3c2=O)c1	none (no result: CYP2C19 activ, CYP2C19 inh, CYP2C9 inh, CYP2C9 act, cytoskel mod)
CC(=O)c1cccc(NC(=O)C(OC(=O)/C=C/c2ccc3c(c2)OCO3)c2ccccc2)c1 (stereo not drawn)	CYP2C19 inh 76, CYP2C9 inh 95
NC(=O)C1CCN(Cc2nc(-c3ccccc3)no2)CC1	none
CCOC(=O)C(NC(=O)c1ccccc1)(N1CCCC1=O)C(F)(F)F (stereo not drawn)	CYP2C19 inh 53
NNC(=O)CN1C(c2ccc(Cl)cc2)=Nc2ccc(Br)cc2C1c1ccccc1 (stereo not drawn)	CYP2C9 inh 58
CCOc1cccc(Oc2ccc(C(F)(F)F)cn2)c1	none
O=c1[nH]c2ccc(Cl)cc2c(-c2ccccc2)c1SC(=S)N1CCOCC1	none
COc1cccc(-n2c(SCC(=O)NC3CCCC3)nnc2-c2ccco2)c1	none (no result: CYP2C19 activ, CYP2C19 inh, CYP2C9 inh, CYP2C9 act)
O=C(O)c1ccc(Br)c(S(=O)(=O)N2CCCC2)c1	none
COC(=O)/C=C1/S/C(=N/NC(=O)c2ccccc2C)NC1=O	CYP2C9 inh 78
O=C(CCCC(=O)OCC(=O)c1cccs1)Nc1ccc(Oc2ccccc2)cc1	none
Cc1cccc(NC(=O)C2C(c3ccccc3)C2(Cl)Cl)c1C (stereo not drawn)	none
Cc1cc(C)nc(N2CCC(C(=O)N3CCN(c4cc(Cl)ccc4C)CC3)CC2)n1	CYP2C9 inh 51
Cc1ccccc1CNC(=O)c1ccccc1C(=O)O	none (no result: CYP2C19 activ, CYP2C19 inh, CYP2C9 inh, CYP2C9 act)
O=c1c2ccccc2nc(COc2ccccc2)n1/N=C/c1ccco1	CYP2C19 inh 62.0, CYP2C9 inh 78.8 (no result: E-sel TNF inh)
Cc1cc(NC(c2cccnc2)c2ccc3cccnc3c2O)no1 (stereo not drawn)	none
CCOc1ccc(Nc2nc(CC(=O)OC)cc(=O)[nH]2)cc1	none
COc1ccccc1Cn1c(CCCO)nc2ccccc21	CYP2C19 inh 83.6, CYP2C9 inh 65.1
CCOc1ncccc1C(=O)Nc1ccccc1C(=O)NCc1ccc2c(c1)OCO2	CYP2C9 inh 75 (no result: cytoskel mod, E-sel TNF inh)
O=C1CC(N(Cc2ccco2)C(=O)Nc2ccc(F)cc2)C(=O)N1c1ccc(F)cc1 (stereo not drawn)	CYP2C19 inh 80, CYP2C9 inh 52
CNC(=O)COC(=O)[C@@H](Nc1ccc(S(=O)(=O)N2CCOCC2)cc1[N+](=O)[O-])C(C)C	none (no result: CYP2C19 activ, CYP2C19 inh, CYP2C9 inh, CYP2C9 act, cytoskel mod)
C=CCn1c(COc2ccc(CC)cc2)nnc1SCC(=O)NC1CCS(=O)(=O)C1 (stereo not drawn)	none
C=CCOc1ccc(CNn2nnnc2N)cc1	none
O=C1c2ccccc2C(=O)N1CCc1nc(-c2ccncc2)no1	CYP2C19 inh 97, CYP2C9 inh 72
COc1ccc(C(=O)c2ncc(C(F)(F)F)cc2Cl)cc1	none (no result: CYP2C19 activ, CYP2C19 inh, CYP2C9 inh, CYP2C9 act, cytoskel mod)
CCOC(=O)c1c(C)n(C)c2ccc(OCC(O)Cn3c(C)nc4ccccc43)cc12 (stereo not drawn)	CYP2C9 inh 70
CCN1CCN(c2nc3ccccc3nc2C(C#N)C(=O)OCc2ccccc2)CC1 (stereo not drawn)	CYP2C19 inh 82, CYP2C9 inh 57
Nc1cc(Cl)ccc1Oc1ccc2ccccc2c1	CYP2C19 inh 70.9
CC1=C(C(=O)OC(C)C)C(c2coc3ccccc3c2=O)C2=C(CCCC2=O)N1 (stereo not drawn)	CYP2C9 inh 62.4
CCOCCCn1c(=NC(=O)c2ccc(OC)c(OC)c2)c(C#N)cc2c(=O)n3cccc(C)c3nc21	none
COc1ccc(N(CC(=O)NCC2CCCO2)C(=O)CCC(=O)Nc2nccs2)cc1 (stereo not drawn)	none (no result: CYP2C19 activ, CYP2C19 inh, CYP2C9 inh, CYP2C9 act)

Assay outcomes deposited in PubChem BioAssay by several laboratories.
